Conditions in all cases: concentration: 1 μM, replicates: in singlicate; n = 1
In test [1] the test system is TNNI3K.
For test [2], the system named is T1, TRKA.
T1 construct: gene NTRK1

In test [3] the test system is TRKB.
Test [4] relates to T2, TRKC.
T2 construct: gene NTRK3

Test [5] deals with TRPM6.
For test [6], the system named is TSSK1B.
For test [7], the system named is TSSK3.
Test [8] deals with TTK.
Test [9] relates to TXK.
Test [10] relates to TYK2(JH1domain-catalytic).
For test [11], the system named is TYK2(JH2domain-pseudokinase).
For test [12], the system named is TYRO3.
Test [13] deals with ULK1.
The test system of test [14] is ULK2.
Test [15] relates to ULK3.
Test [16] has as its system T3, VEGFR2.
T3 construct: gene KDR

For test [17], the system named is T4, VPS34.
T4 construct: gene PIK3C3

Test [18] concerns VRK2.
Test [19] concerns WEE1.
The test system of test [20] is WEE2.
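Further: KINOMEscan kinase panel screen.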

With `Cn1cc(-c2ccc3c(c2)CCN3C(=O)Cc2cc(F)cc(F)c2F)c2c(N)ncnc21` [GSK2634140], the “%Inh” value in test [1] turned out to be 0%; in test [2], 36%; in test [3], 0%; in test [4], 38%; in test [5] it was 8%; in test [6], 0%. Besides, the “%Inh” value in test [7] was 8%; in test [8], 0%; in test [9] it was 13%; in test [10] it was 11%; in test [11] it was 44%; in [12] it was 0%. Further, the “%Inh” value turned out to be 14% in test [13]; 0% in test [14]; 4% in test [15]; 0% in test [16]; 16% in test [17]; 27% in test [18]. Also, the “%Inh” value is given as 0% in test [19] and 14% in test [20].

`Fc1cc(Cl)ccc1Nc1ccnc2cc(-c3ccc(CN4CCSCC4)o3)ccc12` [GW560106]: the “%Inh” value in [1] is recorded as 10%; in test [2] it was 72%; in test [3], 28%; in test [4], 0%; in test [5], 3%; in [6] it was 0%. Further, the “%Inh” value in [7] was determined as 14%; in test [8] it was 13%; in test [9], 82%; in test [10], 19%; in test [11], 52%; in test [12], 61%. In addition, the “%Inh” value in [13] is recorded as 0%; in test [14] it was 0%; in test [15], 15%; in test [16] it was 65%; in test [17] it was 0%; in [18], 29%. The “%Inh” value is recorded as 0% in test [19] and 2% in test [20].

In the case of `Cc1cc(-c2c(-c3ccc(F)cc3)ncn2CCCN2CCOCC2)nc(N)n1` [SB-222517], the “%Inh” value in [1] was found to be 0%; in test [2], 0%; in [3], 0%; in test [4] it was 0%; in test [5] it was 15%; in test [6], 0%. In addition, the “%Inh” value in [7] is 0%; in test [8], 48%; in [9], 14%; in [10], 0%; in test [11], 16%; in test [12], 0%. The “%Inh” value in test [13] came to 20%; in test [14], 30%; in test [15], 18%; in test [16], 5%; in test [17], 29%; in [18], 0%. For the same compound, the “%Inh” value amounted to 47% in [19] and 1% in [20].

For the compound `COC(=O)Nc1nc2cc(Oc3ccc(NC(=O)Nc4cccc(SC)c4)cc3)ccc2[nH]1.Cl` [GW697999], the “%Inh” value came to 81% in test [1]; 81% in [2]; 82% in [3]; 90% in [4]; 0% in test [5]; 0% in [6]. The “%Inh” value in test [7] is given as 11%; in [8], 4%; in test [9], 0%; in test [10] it was 10%; in test [11], 20%; in [12], 0%. The “%Inh” value in [13] was 14%; in test [14] it was 0%; in [15] it was 21%; in test [16], 77%; in [17] it was 18%; in [18], 26%. Further, the “%Inh” value amounted to 28% in test [19] and 11% in test [20].

Turning to `COc1ccc(NC(=O)c2ccoc2)cc1-c1ccc(C(=O)NCC2CC2)cc1` [GW810437], the “%Inh” value in test [1] was 1%; in test [2], 15%; in [3] it was 26%; in [4] it was 21%; in [5] it was 0%; in test [6] it was 0%. For the same compound, the “%Inh” value stood at 32% in test [7]; 0% in test [8]; 0% in test [9]; 61% in test [10]; 34% in test [11]; 12% in test [12]. In addition, the “%Inh” value in test [13] stood at 34%; in test [14], 28%; in [15] it was 41%; in test [16] it was 0%; in test [17] it was 11%; in test [18], 0%. Also, the “%Inh” value in test [19] is on record as 7%; in test [20], 13%.

Take `COc1ccc(C)c(Nc2ccnc(Nc3ccc(-c4cnc[nH]4)cc3)n2)c1.Cl` [GW784041]: the “%Inh” value came to 100% in [1]; 0% in test [2]; 0% in test [3]; 0% in test [4]; 0% in test [5]; 10% in test [6]. In addition, the “%Inh” value in test [7] came out at 0%; in test [8] it was 15%; in test [9] it was 15%; in [10], 44%; in test [11], 0%; in test [12], 44%. In addition, the “%Inh” value in test [13] amounted to 0%; in [14] it was 0%; in test [15], 6%; in test [16] it was 0%; in test [17], 54%; in test [18] it was 0%. The “%Inh” value in test [19] is listed as 0%; in test [20], 8%.

As for `NCCC(NC(=O)c1cc(Br)c(-c2ccnc3[nH]ccc23)s1)c1ccccc1.O=C(O)C(F)(F)F.O=C(O)C(F)(F)F` (centres unmarked) [GSK1307810], the “%Inh” value in test [1] came out at 2%; in test [2], 91.4%; in [3], 59%; in test [4], 47%; in test [5], 0%; in test [6] it was 0%. Further, the “%Inh” value in [7] is given as 20%; in test [8], 25%; in test [9], 0%; in [10], 83%; in test [11] it was 7%; in test [12], 0%. Besides, the “%Inh” value in test [13] is 30%; in test [14], 8%; in test [15] it was 16%; in [16], 55%; in test [17], 25%; in test [18] it was 23%. In addition, the “%Inh” value worked out at 4% in [19] and 0% in [20].

As for `COc1ccc(C2=C(Nc3cccc(O)c3)C(=O)NC2=O)cc1` [SB-390766], the “%Inh” value is on record as 27% in test [1]; 0% in test [2]; 41% in [3]; 51% in test [4]; 30% in test [5]; 8% in [6]. Also, the “%Inh” value amounted to 12% in [7]; 0% in test [8]; 8% in test [9]; 25% in test [10]; 46% in test [11]; 0% in test [12]. The “%Inh” value in test [13] was determined as 26%; in test [14], 0%; in [15], 25%; in [16] it was 0%; in test [17], 0%; in test [18], 0%. In addition, the entries for the “%Inh” value in test [19] and in test [20] were 90% and 6%, respectively.

For the compound `Cc1ccc(C)c(NC(=O)Nc2ccc(C)c(-c3ccc(C(=O)Nc4ccncc4)cc3)c2)c1` [GSK1398473], the “%Inh” value in test [1] came to 59%; in [2], 0%; in test [3] it was 0%; in test [4], 0%; in test [5] it was 2%; in test [6], 17%. Moreover, the “%Inh” value in test [7] turned out to be 2%; in [8] it was 13%; in test [9], 25%; in test [10] it was 0%; in test [11], 4%; in test [12], 20%. Moreover, the “%Inh” value in [13] came out at 10%; in test [14], 0%; in test [15], 15%; in test [16] it was 3%; in test [17], 0%; in test [18], 0%. The “%Inh” value in test [19] and in [20] was 12% in each case.

As to `Cc1ccc(NC(=O)c2ccnc(N3CCCCC3)c2)cc1-c1ccc(C(=O)NCC2CC2)cc1` [GW775610], the “%Inh” value in test [1] amounted to 13%; in test [2], 58%; in test [3] it was 14%; in test [4] it was 0%; in test [5] it was 0%; in test [6] it was 0%. Also, the “%Inh” value in [7] is listed as 23%; in test [8] it was 0%; in [9], 0%; in [10], 19%; in test [11], 0%; in test [12] it was 0%. Besides, the “%Inh” value amounted to 0% in [13]; 0% in test [14]; 0% in test [15]; 0% in test [16]; 0% in [17]; 100% in test [18]. For the same compound, the “%Inh” value in test [19] is given as 0%; in [20], 37%.

(Values after PMC5540273 (PLoS ONE, 2017).)
